Consider two molecules from the supplement of paper PMC8728848.

This is one part of a sample in which the strongest signals are shown more often than they occur.

Common to all, as to test: glycan array binding signal (z-score within array); higher = stronger binding
Common to all, as to conditions: glycan notation: IUPAC condensed, linker removed

The target in test [1] is Fuc(a1-2)Gal(b1-3)GalNAc(b1-3)Gal(a1-4)Gal(b1-4)Glc. Summed up: (§1)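 Columns mapping to the same glycan were averaged after glycan names were converted to IUPAC-condensed notation. The data come from 3228 arrays in the Consortium for Functional Glycomics database, limited to those with an available protein sequence. Binding is reported as a within-array Z-score averaged across arrays of one protein sequence and across linkers.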

Test [2] addresses Fuc(a1-2)Gal(b1-4)GlcNAc6S. The essentials:
as §1

Test [3] has as its target Fuc(a1-2)Gal6S(b1-4)GlcNAc. The essentials:
as §1

Test [4] concerns the target Fuc(a1-2)[Gal(a1-3)]Gal(b1-3)GlcNAc. The essentials:
as §1

Test [5] has as its target Fuc(a1-2)[GalNAc(a1-3)]Gal(b1-4)GlcNAc. The essentials:
as §1

The target in test [6] is Gal(a1-3)GlcNAc. Summed up:
as §1

In test [7] the target is Gal(a1-4)Gal(b1-4)Gal. Summed up: as §1
The target in test [8] is Gal(a1-4)Gal(b1-4)GalNAc. Summed up:
as §1

Test [9] has as its target Gal(a1-6)Glc. The essentials: as §1
Test [10] deals with Gal(b1-3)Gal. Summed up: as §1
Test [11] deals with Gal(b1-3)[Fuc(a1-4)]GlcNAc(b1-3)Gal(b1-4)GlcNAc. The essentials: as §1
Test [12] addresses Gal(b1-3)[Neu5Ac(b2-6)]GlcNAc. The essentials: as §1
Test [13] deals with Gal(b1-4)GalNAc(b1-3)[Fuc(a1-2)]Gal(b1-4)GlcNAc. The essentials: as §1
Test [14] deals with Gal(b1-4)GlcNAc(b1-3)GalNAc. Summed up:
as §1

Test [15] concerns the target Gal(b1-4)GlcNAc(b1-6)[Gal(b1-3)]GlcNAc. Summed up: as §1
Test [16] addresses Gal3S6S(b1-4)GlcNAc6S. Summed up:
as §1

In test [17] the target is Gal4S(b1-4)GlcNAc. The essentials: as §1
Test [18] has as its target Gal6S(b1-4)Glc6S. The essentials: as §1
The target of test [19] is GlcNAc(b1-4)[GlcNAc(b1-6)]GalNAc. The essentials: as §1
The target in test [20] is Neu5Ac(a2-3)Gal(b1-3)GalNAc. The essentials: as §1
Test [21] concerns the target Neu5Ac(a2-3)Gal(b1-4)GlcNAc(b1-3)Gal(b1-4)[Fuc(a1-3)]GlcNAc. The essentials: as §1
The target in test [22] is Neu5Ac(a2-3)Gal(b1-4)GlcNAc(b1-6)[Gal(b1-3)]GalNAc. The essentials:
as §1

The target of test [23] is Neu5Ac(a2-3)Gal6S(b1-4)GlcNAc. The essentials:
as §1

Test [24] has as its target Neu5Gc(a2-3)Gal(b1-4)GlcNAc. Summed up: as §1
For test [25], the target named is Man(a1-3)[Man(a1-6)]Man. The essentials: as §1
Test [26] deals with Man(a1-3)[Man(a1-6)]Man(a1-6)[Man(a1-2)Man(a1-3)]Man(b1-4)GlcNAc(b1-4)GlcNAc. Summed up: as §1
Test [27] concerns the target Man(a1-3)[Man(a1-6)]Man(a1-6)[Man(a1-3)]Man. The essentials: as §1
Test [28] deals with Neu5Ac(a2-3)Gal. Summed up:
as §1

The target of test [29] is Neu5Ac(a2-3)Gal(b1-3)GalNAc(b1-4)[Neu5Ac(a2-8)Neu5Ac(a2-3)]Gal(b1-4)Glc. The essentials:
as §1

Test [30] addresses Neu5Ac(a2-3)Gal(b1-4)GlcNAc. Summed up: as §1
The target of test [31] is Neu5Ac(a2-3)Gal(b1-4)GlcNAc(b1-2)Man(a1-3)[GlcNAc(b1-2)Man(b1-4)GlcNAc(b1-2)Man(a1-6)]Man(b1-4)GlcNAc(b1-4)GlcNAc. Summed up:
as §1

Test [32] concerns the target Neu5Ac(a2-3)Gal(b1-4)GlcNAc(b1-3)Gal(b1-4)GlcNAc(b1-3)Gal(b1-4)GlcNAc. Summed up:
as §1

The target of test [33] is Neu5Ac(a2-6)GlcNAc(b1-4)GlcNAc(b1-4)GlcNAc. The essentials: as §1
Test [34] has as its target Neu5Ac9Ac(a2-3)Gal(b1-4)GlcNAc. The essentials:
as §1

In test [35] the target is Neu5Ac9Ac(a2-6)Gal(b1-4)GlcNAc. The essentials:
as §1

B1: Epa1 (Candida glabrata), Q6FUW5_CANGA (protein)
chain: MILNPALFLNKCVCIYTTLILLLLTNGGYATSSNDISLASKDPTTFPLGCSPDITTPKKGLSMELYSYDFRKKGSYPCWDAAYLDPNYPRTGYKSHRLLAKVDGVTGNINFYYHATKGCTPQLGHLPASYNYPKPLTMTNFTMLLYGYFRPKVTGFHTFTISADDLLFVNFGAGNAFDCCRRDSSADHFGNYQAYAIWGSKTAKDELTVHLDAGVYYPIRLFYNNREYDGALSFTFKTESNENTVSDFSEYFFSLDDTEEGCPGLISYDSSCASVKTSKIIGIDYHTETPNENLVPITKTIYHLGIPCTGTTTTPLCGSGFYDPLANKCVTINTSSTSSVTKTTSHTTSKEVSFHSSISSQKTLIPKSIPSPYGPIKSQSIPTEMETSSEISSSEYAFSDVISTPSHSPYTKKHSSLNSSSYTSTVIHSLTSYSISQGIFSTSLSEQNITSKSSTDKFSTATSMSNSITQSSIIISQSSTNNENYTTTSMHTSSDKISTETLNNSISTTTSILFSNSSTILKNNTTIISSDKDTHYHPVNPTIVCSTNKTEIICASITQPSISNSNNHWSSSVLRFNSTTVRSTLPSSAGSNETSINVPFSSSTESNASTSSTSTSNSKTVRSTLPSSAGSNETSINVPFSSSTESNTSTSSTSTSNSKTVRSTLPSSAGSNETSINVPFSSSTESNASTSSTSTSNSKTVRSTPFSSAGIIMTSLSQRNNKSASSYASSNSKCYNTADSCRKVHSTPSYLLTSSYTSEGVDYDCSLVSTKLKINDTNCLNNKHTTKSCLKTSVTTTIPTLEIKTARKSSSNTIGLHSYPTSSPNKSISSAPIIGYISSFKTIKTASPSYQTSDLTTITTITSLNNPGSTAVENTHESNDKSRKTSSNDISSKHSVIKETKDAVESSNKSHQTNTLKCSSIIIASSSHNSYESLGGTTLTLTLSKVYSPQNNDTLPFLEISEVNPSRTVLPESSKMMQYLTSTEERNKTARNTIATNIVSISTFHFEGEGNAIRMGYTQLLLMLIGIIVMNIGT
Turning to B1, the “glycan array binding signal (z-score)” value is -0.549 in test [1]; 1.65 in test [2]; -0.128 in [3]; -0.553 in [4]; -0.557 in test [5]; 0.208 in test [6]. In addition, the “glycan array binding signal (z-score)” value in [7] stood at 0.374; in [8], 1.29; in [9], 0.344; in [10] it was 2.4; in test [11], 1.75; in test [12], 0.26. Moreover, the “glycan array binding signal (z-score)” value in test [13] is 2.42; in test [14] it was 2.41; in test [15], 2.48; in test [16], -0.544; in [17] it was -0.551; in [18], 2.71. In addition, the “glycan array binding signal (z-score)” value in test [19] was -0.556; in test [20], -0.547; in [21] it was -0.553; in test [22], 1.96; in [23], -0.557; in test [24], -0.549.

B2: ConA (Canavalia ensiformis), P02866 (protein)
chain: MAISKKSSLFLPIFTFITMFLMVVNKVSSSTHETNALHFMFNQFSKDQKDLILQGDATTGTDGNLELTRVSSNGSPQGSSVGRALFYAPVHIWESSAVVASFEATFTFLIKSPDSHPADGIAFFISNIDSSIPSGSTGRLLGLFPDANVIRNSTTIDFNAAYNADTIVAVELDTYPNTDIGDPSYPHIGIDIKSVRSKKTAKWNMQNGKVGTAHIIYNSVDKRLSAVVSYPNADSATVSYDVDLDNVLPEWVRVGLSASTGLYKETNTILSWSFTSKLKSNEIPDIATVV
Take B2: the “glycan array binding signal (z-score)” value was 5.51 in test [25]; 4.75 in test [26]; 4.27 in test [27]; -0.283 in [28]; -0.248 in test [29]; -0.29 in test [30]. Besides, the “glycan array binding signal (z-score)” value in test [31] is -0.041; in test [32] it was -0.269; in [33] it was -0.184; in test [34] it was -0.009; in test [35], -0.243.
